These results are taken from PubChem BioAssay (NCI).

What all share (test): NCI-60 one-dose screen, 48 h (100 = growth as untreated, 0 = no growth, -100 = all killed)
One test deals with HCT-15 colon. To be noted: 10 µM.
A further test has as its system HT29 colon. Particulars: 10 µM.
A further test concerns SNB-75 CNS. To be noted: 10 µM.
The next test relates to SNB-19 CNS. Particulars: 10 µM.
The next test concerns U251 CNS. To be noted: 10 µM.
In a further test the test system is PC-3 prostate. To be noted: 10 µM.
In the next test the test system is SK-MEL-5 melanoma. Particulars: 10 µM.
The subject of the next test is UACC-62 melanoma. To be noted: 10 µM unless noted.
Another test has as its system LOX IMVI melanoma. Particulars: 10 µM.
In a further test the test system is SK-MEL-28 melanoma. To be noted: 10 µM.

Structures are written as SMILES. “And” between values parts separate entries of the source, which are not always exact repeats. Equal entries are not always repeated. This is part of a sample that, as a whole, favours compounds with a hit. Of some 83,000 tested, about 20% had one in any assay.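 Interpretation: 100, growth as untreated; towards 0, rising growth inhibition; 0, no net growth; 0 to -100, cell death. Compounds scoring below 10 were considered active.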 The source made the active and inactive calls.

Regarding `COC12C(COC(N)=O)C3=C(C(=O)C(C)=C(N)C3=O)N1CC1C2N1C` (stereo not given), the growth with HCT-15 colon was 33.2% (inactive); in the test on HT29 colon it was 8.04% (active); in the test on SNB-75 CNS it was 32.9% (inactive); with SNB-19 CNS it was 39.1% (inactive); in the test with U251 CNS it was 43% (inactive); with PC-3 prostate it was 47% (inactive). Moreover, the growth is 11.6% (inactive) with SK-MEL-5 melanoma, 46.3% (inactive) with UACC-62 melanoma and 28.3% (inactive) with LOX IMVI melanoma.
As for `[Cl][Hg][c]1ccc(Cl)s1`, the growth was -59.5% (active) in the test on HCT-15 colon; 25.2% (inactive) in the test with HT29 colon; 58.1% (inactive) in the test with SNB-75 CNS; 75.5% (inactive) with SNB-19 CNS; 14.9% (inactive) in the test on U251 CNS; 64.1% (inactive) with PC-3 prostate. Besides, the growth in the test with SK-MEL-5 melanoma was 46% (inactive); in the test on UACC-62 melanoma it was 51.3% (inactive); with LOX IMVI melanoma it was -70.9% (active).
In the case of `COc1ccccc1/C=C/[N+](=O)[O-]`, the growth in the test with HCT-15 colon was 42.3% (inactive); with HT29 colon it was 39.5% (inactive); in the test on SNB-75 CNS, 69.4% (inactive); in the test on SNB-19 CNS, 86.9% (inactive); in the test with U251 CNS, 50.3% (inactive); in the test on PC-3 prostate it was 64.1% (inactive). The growth is 83.4% (inactive) in the test with SK-MEL-5 melanoma, 73% (inactive) in the test on UACC-62 melanoma and 37.4% (inactive) in the test on LOX IMVI melanoma.
Consider `C/C(=C\c1ccc(Cl)c(Cl)c1)[N+](=O)[O-]`, for which the growth in the test with HCT-15 colon is -66.8% (active) and 101% (inactive); in the test on HT29 colon, -52.3% (active) and 102% (inactive); with SNB-75 CNS it was 90.3% (inactive); in the test with SNB-19 CNS, 87.4% (inactive) and 103% (inactive); in the test with U251 CNS, -23.9% (active) and 87.8% (inactive); with SK-MEL-5 melanoma it was 84.5% (inactive) and 101% (inactive). In addition, the growth in the test on UACC-62 melanoma was 13.5% (inactive) and 92.4% (inactive); in the test on LOX IMVI melanoma, -75.1% (active) and 90.1% (inactive).
Take `CC(C)C1(NC(=O)C2CC3c4cccc5[nH]cc(c45)CC3N(C)C2)OC2(O)C3CCCN3C(=O)C(Cc3ccccc3)N2C1=O` (stereo not given): the growth in the test with HCT-15 colon was 89.3% (inactive); in the test on HT29 colon, 101% (inactive); in the test with SNB-75 CNS, -1.61% (active); with SNB-19 CNS, 102% (inactive); in the test on U251 CNS, 98.8% (inactive); in the test with SK-MEL-5 melanoma it was 89.8% (inactive). Further, the growth was 86.4% (inactive) with UACC-62 melanoma and 91% (inactive) in the test with LOX IMVI melanoma.
Take `C=C1C(=O)O[C@@H]2C[C@@H](C)[C@@H]3C=CC(=O)[C@@]3(C)[C@@H](O)[C@H]12`: the growth in the test on HCT-15 colon was -83.7% (active); with HT29 colon it was -66% (active); with SNB-75 CNS, -94.8% (active); in the test with SNB-19 CNS it was -63.7% (active); in the test with U251 CNS, -100% (active); in the test on SK-MEL-5 melanoma, -93.5% (active). Besides, the growth was -61.4% (active) in the test with UACC-62 melanoma and -97% (active) in the test on LOX IMVI melanoma.
`CC/C(=C/c1ccc(OC)cc1OC)[N+](=O)[O-]`: the growth was -35.9% (active) in the test on HCT-15 colon; -1.29% (active) with HT29 colon; 44.9% (inactive) in the test on SNB-75 CNS; 41.6% (inactive) with SNB-19 CNS; 43.5% (inactive) in the test with U251 CNS; 38.1% (inactive) with SK-MEL-5 melanoma. For the same molecule, the figures for the growth in the test with UACC-62 melanoma and in the test on LOX IMVI melanoma were -36.2% (active) and -85.1% (active), respectively.
`C[CH2][Hg][S]c1ccccc1C(=O)O`: the growth in the test with HCT-15 colon is -84.7% (active); with HT29 colon, -59% (active); in the test on SNB-75 CNS, -43.7% (active); with SNB-19 CNS, 50.6% (inactive); in the test on U251 CNS it was -6.81% (active); with PC-3 prostate it was 55.8% (inactive). Besides, the growth in the test with SK-MEL-5 melanoma was -68.3% (active); in the test with LOX IMVI melanoma, -54.9% (active).
Take `CN(CCCl)c1ccc(/C=C/C2=[N+](C)c3ccccc3C2(C)C)cc1`: the growth in the test on HCT-15 colon was 101% (inactive); in the test on HT29 colon it was 5.58% (active); in the test on SNB-75 CNS, 38.9% (inactive); with SNB-19 CNS, 42.5% (inactive); in the test on U251 CNS it was 13.1% (inactive); in the test with PC-3 prostate, 5.9% (active). Also, the growth with SK-MEL-5 melanoma was 21.8% (inactive); in the test on UACC-62 melanoma it was 31.6% (inactive); in the test with LOX IMVI melanoma, 16.9% (inactive); in the test on SK-MEL-28 melanoma, 40.1% (inactive).
For `Cc1cc([N+](=O)[O-])c2ccccc2[n+]1[O-]`, the growth is -25.7% (active) and -13.2% (active) in the test on HCT-15 colon; -24.6% (active) and -48.6% (active) with HT29 colon; -63.6% (active) and -53.8% (active) in the test with SNB-75 CNS; -4.83% (active) and -14.1% (active) with SNB-19 CNS; -12.7% (active) and -32.2% (active) in the test on U251 CNS; -10.8% (active) and -56% (active) in the test with PC-3 prostate. In addition, the growth was -84% (active) and -58.2% (active) in the test on SK-MEL-5 melanoma; -55.5% (active) and -86.3% (active) in the test with UACC-62 melanoma; 7.14% (active) and -48.7% (active) in the test on LOX IMVI melanoma; 41.8% (inactive) and 15.2% (inactive) with SK-MEL-28 melanoma.
For `CC[C@@H](C)[C@@H]1NC(=O)C(NC(=O)C(CC(C)C)N(C)C(=O)C2CCCN2C(=O)C(C)O)C(C)OC(=O)C(Cc2ccc(OC)cc2)N(C)C(=O)C2CCCN2C(=O)C(CC(C)C)NC(=O)C(C)C(=O)C(C(C)C)OC(=O)C[C@H]1O` (stereo not given in full), the growth in the test with HCT-15 colon is -32.7% (active); in the test with HT29 colon, -53.2% (active); in the test on SNB-75 CNS it was -95.7% (active); with SNB-19 CNS, -44% (active); with U251 CNS it was -43.8% (active); with SK-MEL-5 melanoma, -98.1% (active). The growth in the test on UACC-62 melanoma is -68.9% (active); in the test with LOX IMVI melanoma, -70.2% (active).
`[O-][n+]1ccccc1S`: the growth was 32.8% (inactive) in the test with HCT-15 colon; 4.75% (active) in the test on HT29 colon; 56.5% (inactive) in the test on SNB-75 CNS; 59.9% (inactive) with SNB-19 CNS; 29.9% (inactive) with U251 CNS; 30.8% (inactive) in the test with PC-3 prostate. Further, the growth in the test with SK-MEL-5 melanoma was 48.9% (inactive); in the test on UACC-62 melanoma, 13.6% (inactive); with LOX IMVI melanoma it was 1.84% (active); with SK-MEL-28 melanoma it was 34.1% (inactive).
On to `C#CC1(O)CCC(C(C)(C)C)CC1` (stereo not given), for which the growth in the test with HCT-15 colon was 91.6% (inactive); with HT29 colon, 104% (inactive); with SNB-75 CNS, 113% (inactive); with SNB-19 CNS, 103% (inactive); in the test on U251 CNS, 106% (inactive); with PC-3 prostate it was 97.1% (inactive). Besides, the growth in the test with SK-MEL-5 melanoma was 105% (inactive); with UACC-62 melanoma, 104% (inactive); in the test with LOX IMVI melanoma, 110% (inactive); in the test on SK-MEL-28 melanoma it was 120% (inactive).
